Reference: the supplement of paper PMC10849652
Of roughly 7,900 targets only a part is listed; those with a hit were picked by preference. About 0.6% of all pairs of compound and target were hits.

Tests used:
Test in all cases: log2 fold change, soluble protein after heating vs DMSO (PISA); higher = thermal stabilisation; K562 cells, 10 uM, 30 min; active = over 0.2 and 3.5 SD of the protein, either way, in both replicates (recomputed)
[1] = compound: CS(=O)(=O)c1ccc(-c2cnc(N)c(C(=O)Nc3ccccc3)n2)cc1
Summary of the method: (§1)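 For each measurement, 10 μM compound was applied for 30 min to K562 cells at 2×10^6 cells/mL. Aliquots were heated for 3 min across 48°C-58°C, pooled, and extracted in PBS with 0.5% NP-40 at 4°C; the supernatant after 21,000xg for 90 min was soluble protein. This was quantified by TMTpro 16plex LC-MS/MS with channel sums equalised, and thermal stability was reported relative to control samples from duplicates, on a log2 fold-change scale.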

crizotinib = compound: C[C@@H](Oc1cc(-c2cnn(C3CCNCC3)c2)cnc1N)c1c(Cl)ccc(F)c1Cl [crizotinib]
Summary of the method: as §1

[2] = compound: C[C@@H]1COCCN1C2=NC(=NC(=C2)C3(CC3)S(=O)(=O)C)C4=C5C=CNC5=CC=C4
Summary of the method: as §1

[3] = compound: C[C@H](C1=CC=C(C=C1)C(=O)NC2=C3C=CNC3=NC=C2)N
Summary of the method: as §1

duvelisib = compound: C[C@H](Nc1ncnc2nc[nH]c12)c1cc2cccc(Cl)c2c(=O)n1-c1ccccc1 [duvelisib]
Summary of the method: as §1

gandotinib = compound: Cc1cc(Nc2cc(CN3CCOCC3)c3nc(C)c(Cc4ccc(Cl)cc4F)n3n2)n[nH]1 [gandotinib]
Summary of the method: as §1

tozasertib = compound: Cc1cc(Nc2cc(N3CCN(C)CC3)nc(Sc3ccc(NC(=O)C4CC4)cc3)n2)n[nH]1 [tozasertib]
Summary of the method: as §1

[4] = compound: Cc1cc(SCc2sc(-c3ccc(C(F)(F)F)cc3)nc2C)ccc1OCC(=O)O
Summary of the method: as §1

doramapimod = compound: Cc1ccc(-n2nc(C(C)(C)C)cc2NC(=O)Nc2ccc(OCCN3CCOCC3)c3ccccc23)cc1 [doramapimod]
Summary of the method: as §1

ispinesib = compound: Cc1ccc(C(=O)N(CCCN)[C@@H](c2nc3cc(Cl)ccc3c(=O)n2Cc2ccccc2)C(C)C)cc1 [ispinesib]
Summary of the method: as §1

Measured: log2 fold change

POLR2I (UniProt P36954)
inactive: [1] 0.003 | crizotinib 0.334 | [2] 0.052 | [3] 0.001 | duvelisib 0.085 | gandotinib 0.336 | tozasertib -0.086 | [4] -0.032 | doramapimod -0.047 | ispinesib 0.127

PXK (UniProt Q7Z7A4)
inactive: [1] -0.06 | crizotinib -0.139 | [2] 0.032 | [3] -0.026 | duvelisib -0.023 | gandotinib -0.042 | tozasertib -0.024 | [4] 0.011 | doramapimod -0.025 | ispinesib -0.203

PCBP2 (UniProt F8VRH0)
inactive: [1] -0.181 | crizotinib -0.075 | [2] -0.22 | [3] -0.267 | duvelisib -0.299 | gandotinib 0.013 | tozasertib -0.055 | [4] 0.074 | doramapimod -0.225

PUF60 (UniProt Q9UHX1)
UniProt Q9UHX1, sequence (Q9UHX1 whole entry, looked up): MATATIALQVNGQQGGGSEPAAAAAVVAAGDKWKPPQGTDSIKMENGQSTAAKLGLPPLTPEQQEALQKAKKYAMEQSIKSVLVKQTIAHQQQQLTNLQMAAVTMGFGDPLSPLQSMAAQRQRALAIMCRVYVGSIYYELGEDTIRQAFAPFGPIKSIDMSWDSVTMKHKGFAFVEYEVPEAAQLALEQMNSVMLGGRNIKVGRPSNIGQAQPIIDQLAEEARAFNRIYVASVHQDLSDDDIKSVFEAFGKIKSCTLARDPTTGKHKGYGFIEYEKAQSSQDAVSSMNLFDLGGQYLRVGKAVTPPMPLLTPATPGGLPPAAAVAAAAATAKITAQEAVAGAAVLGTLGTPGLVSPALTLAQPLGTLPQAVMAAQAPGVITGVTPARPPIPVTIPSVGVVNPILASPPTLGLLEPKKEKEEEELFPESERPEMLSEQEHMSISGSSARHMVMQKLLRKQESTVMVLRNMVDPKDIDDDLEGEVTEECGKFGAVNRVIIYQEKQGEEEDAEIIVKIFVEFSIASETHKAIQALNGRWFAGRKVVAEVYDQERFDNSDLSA
inactive: [1] -0.012 | crizotinib 0.031 | [2] 0.025 | [3] -0.199 | duvelisib 0.01 | gandotinib -0.09 | tozasertib 0.081 | [4] 0.056 | doramapimod -0.041 | ispinesib 0.039

PDE6D (UniProt O43924)
UniProt O43924, sequence (O43924 whole entry, looked up): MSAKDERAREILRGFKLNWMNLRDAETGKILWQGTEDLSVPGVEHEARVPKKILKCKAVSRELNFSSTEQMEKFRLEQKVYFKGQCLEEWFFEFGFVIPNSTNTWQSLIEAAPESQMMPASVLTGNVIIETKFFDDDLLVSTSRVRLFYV
inactive: [1] -0.165 | crizotinib 0.001 | [2] 0.079 | [3] -0.148 | duvelisib 0.109 | gandotinib -0.202 | tozasertib -0.076 | [4] -0.098 | doramapimod 0.084

PARP16 isoform 3 (UniProt Q8N5Y8)
inactive: [1] -0.008 | crizotinib 0.076 | [2] -0.021 | [3] 0.079 | duvelisib 0.048 | gandotinib 0.081 | tozasertib -0.007 | [4] -0.081 | doramapimod 0.072

POMK (UniProt Q9H5K3)
inactive: [1] -0.013 | crizotinib -0.044 | [2] -0.034 | [3] 0.086 | duvelisib 0.062 | gandotinib 0.027 | tozasertib 0.024 | [4] 0.092 | doramapimod 0.108 | ispinesib -0.203

POLD1 (UniProt P28340)
inactive: [1] 0.019 | crizotinib -0.042 | [2] 0.041 | [3] -0.025 | duvelisib 0.004 | gandotinib 0.036 | tozasertib 0.016 | [4] 0.046 | doramapimod -0.018 | ispinesib -0.01

PTRHD1 (UniProt Q6GMV3)
inactive: [1] 0.003 | crizotinib 0.006 | [2] 0.184 | [3] -0.097 | duvelisib 0.18 | gandotinib 0.08 | tozasertib 0.037 | [4] 0.022 | doramapimod -0.036 | ispinesib 0.225

PATL1 (UniProt Q86TB9)
active: ispinesib -0.339
inactive: [1] -0.014 | crizotinib -0.201 | [2] -0.037 | [3] 0.122 | duvelisib -0.002 | gandotinib -0.139 | tozasertib -0.014 | [4] 0.039 | doramapimod 0.12

PTPN12 (UniProt Q05209)
inactive: [1] 0.031 | crizotinib -0.018 | [2] -0.04 | [3] 0.069 | duvelisib -0.022 | gandotinib -0.088 | tozasertib 0.089 | [4] 0.053 | doramapimod -0.004 | ispinesib -0.011

PDCD6IP (UniProt Q8WUM4)
inactive: [1] 0.078 | crizotinib -0.177 | [2] 0.067 | [3] 0.077 | duvelisib 0.026 | gandotinib -0.117 | tozasertib 0.085 | [4] 0.17 | doramapimod -0.042 | ispinesib -0.14

POLR3B (UniProt Q9NW08)
inactive: [1] 0.038 | crizotinib -0.111 | [2] -0.004 | [3] 0.034 | duvelisib 0.007 | gandotinib -0.07 | tozasertib 0.101 | [4] 0.085 | doramapimod 0.03 | ispinesib -0.183

PCNT (UniProt O95613)
inactive: [1] 0.119 | crizotinib 0.023 | [2] 0.09 | [3] 0.153 | duvelisib -0.003 | gandotinib 0.06 | tozasertib 0.032 | [4] -0.006 | doramapimod -0.023 | ispinesib -0.099

PLBD2 (UniProt Q8NHP8)
inactive: [1] 0.014 | crizotinib -0.07 | [2] 0.044 | [3] -0.008 | duvelisib 0.045 | gandotinib 0.003 | tozasertib 0.015 | [4] -0.028 | doramapimod 0.022 | ispinesib -0.088

PCBP2 isoform 3 (UniProt Q15366)
inactive: [1] -0.036 | crizotinib -0.018 | [2] 0.06 | [3] -0.031 | duvelisib -0.006 | gandotinib -0.065 | tozasertib 0.056 | [4] 0.072 | doramapimod -0.008 | ispinesib 0.005

PSMC5 (UniProt P62195)
UniProt P62195, sequence (P62195 whole entry, looked up): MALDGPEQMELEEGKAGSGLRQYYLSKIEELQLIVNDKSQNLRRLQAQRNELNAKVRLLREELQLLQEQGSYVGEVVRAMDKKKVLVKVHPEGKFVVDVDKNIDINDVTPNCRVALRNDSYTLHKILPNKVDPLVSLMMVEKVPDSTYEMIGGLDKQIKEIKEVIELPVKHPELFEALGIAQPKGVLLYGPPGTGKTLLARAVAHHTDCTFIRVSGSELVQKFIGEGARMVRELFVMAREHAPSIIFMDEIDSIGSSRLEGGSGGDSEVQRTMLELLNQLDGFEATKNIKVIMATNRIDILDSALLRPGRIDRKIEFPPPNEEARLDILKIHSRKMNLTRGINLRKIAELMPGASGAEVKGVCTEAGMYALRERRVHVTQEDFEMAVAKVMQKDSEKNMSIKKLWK
inactive: [1] 0.025 | crizotinib 0.001 | [2] -0.07 | [3] 0.057 | duvelisib -0.028 | gandotinib 0.017 | tozasertib 0.04 | [4] 0.036 | doramapimod 0.028 | ispinesib -0.007

PC (UniProt P11498)
inactive: [1] 0.033 | crizotinib 0.103 | [2] 0.199 | [3] 0.167 | duvelisib 0.01 | gandotinib -0.143 | tozasertib -0.048 | [4] 0.024 | doramapimod 0.008 | ispinesib 0.186

PELO (UniProt Q9BRX2)
inactive: [1] 0.026 | crizotinib -0.15 | [2] -0.037 | [3] 0.158 | duvelisib 0.011 | gandotinib -0.096 | tozasertib 0.001 | [4] 0.07 | doramapimod 0.077 | ispinesib -0.336

PPP2R5C isoform 4 (UniProt Q13362)
inactive: [1] 0.031 | crizotinib -0.021 | [2] -0.177 | [3] 0.029 | duvelisib 0.066 | gandotinib -0.011 | tozasertib -0.055 | [4] -0.01 | doramapimod -0.06 | ispinesib -0.036

PGGT1B (UniProt P53609)
UniProt P53609, sequence (P53609 whole entry, looked up): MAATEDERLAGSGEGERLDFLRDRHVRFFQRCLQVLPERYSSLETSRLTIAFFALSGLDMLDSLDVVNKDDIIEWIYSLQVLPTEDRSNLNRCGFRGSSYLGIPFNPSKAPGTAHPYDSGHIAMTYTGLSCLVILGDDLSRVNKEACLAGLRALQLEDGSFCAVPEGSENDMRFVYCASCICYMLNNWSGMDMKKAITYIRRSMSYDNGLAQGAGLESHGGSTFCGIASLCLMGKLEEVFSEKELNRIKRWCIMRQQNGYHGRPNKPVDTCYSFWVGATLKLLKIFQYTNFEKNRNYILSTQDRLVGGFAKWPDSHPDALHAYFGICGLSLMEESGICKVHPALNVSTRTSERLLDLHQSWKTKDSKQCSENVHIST
inactive: [1] 0.093 | crizotinib 0.04 | [2] 0.002 | [3] -0.05 | duvelisib 0.046 | gandotinib -0.011 | tozasertib 0.006 | [4] -0.143 | doramapimod -0.028 | ispinesib 0.043

PSMD12 (UniProt O00232)
inactive: [1] 0.053 | crizotinib 0.009 | [2] -0.03 | [3] 0.073 | duvelisib -0.053 | gandotinib 0.029 | tozasertib 0.068 | [4] 0.057 | doramapimod 0.019 | ispinesib 0.003

PGGHG (UniProt Q32M88)
UniProt Q32M88, sequence (Q32M88 whole entry, looked up): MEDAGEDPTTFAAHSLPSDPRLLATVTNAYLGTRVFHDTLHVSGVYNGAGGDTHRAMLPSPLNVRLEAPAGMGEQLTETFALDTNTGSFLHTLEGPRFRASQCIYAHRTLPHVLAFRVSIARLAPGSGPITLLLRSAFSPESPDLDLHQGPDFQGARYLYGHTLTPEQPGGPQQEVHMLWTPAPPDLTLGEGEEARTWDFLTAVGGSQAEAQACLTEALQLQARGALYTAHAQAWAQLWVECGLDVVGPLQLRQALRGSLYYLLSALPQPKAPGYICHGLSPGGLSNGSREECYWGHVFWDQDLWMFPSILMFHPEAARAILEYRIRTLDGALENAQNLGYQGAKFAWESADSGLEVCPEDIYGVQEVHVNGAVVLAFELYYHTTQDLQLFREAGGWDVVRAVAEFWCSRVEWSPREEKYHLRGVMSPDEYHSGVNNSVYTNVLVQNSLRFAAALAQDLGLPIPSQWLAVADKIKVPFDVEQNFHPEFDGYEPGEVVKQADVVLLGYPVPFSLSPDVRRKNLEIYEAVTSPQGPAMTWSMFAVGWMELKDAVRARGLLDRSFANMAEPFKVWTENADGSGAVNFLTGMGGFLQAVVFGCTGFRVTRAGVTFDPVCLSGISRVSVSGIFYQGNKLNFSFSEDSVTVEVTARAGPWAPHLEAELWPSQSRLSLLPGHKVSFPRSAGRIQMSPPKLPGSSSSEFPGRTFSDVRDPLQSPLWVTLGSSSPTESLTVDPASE
inactive: [1] 0.019 | crizotinib -0.01 | [2] 0.003 | [3] 0.175 | duvelisib 0.073 | gandotinib -0.039 | tozasertib -0.108 | [4] 0.049 | doramapimod 0.048 | ispinesib 0.05

PPP6R1 (UniProt Q9UPN7)
inactive: [1] -0.013 | crizotinib -0.018 | [2] 0.125 | [3] 0.012 | duvelisib 0.027 | gandotinib -0.078 | tozasertib 0.084 | [4] -0.01 | doramapimod 0.01 | ispinesib -0.002

PDS5B (UniProt Q9NTI5)
UniProt Q9NTI5, sequence (Q9NTI5 whole entry, looked up): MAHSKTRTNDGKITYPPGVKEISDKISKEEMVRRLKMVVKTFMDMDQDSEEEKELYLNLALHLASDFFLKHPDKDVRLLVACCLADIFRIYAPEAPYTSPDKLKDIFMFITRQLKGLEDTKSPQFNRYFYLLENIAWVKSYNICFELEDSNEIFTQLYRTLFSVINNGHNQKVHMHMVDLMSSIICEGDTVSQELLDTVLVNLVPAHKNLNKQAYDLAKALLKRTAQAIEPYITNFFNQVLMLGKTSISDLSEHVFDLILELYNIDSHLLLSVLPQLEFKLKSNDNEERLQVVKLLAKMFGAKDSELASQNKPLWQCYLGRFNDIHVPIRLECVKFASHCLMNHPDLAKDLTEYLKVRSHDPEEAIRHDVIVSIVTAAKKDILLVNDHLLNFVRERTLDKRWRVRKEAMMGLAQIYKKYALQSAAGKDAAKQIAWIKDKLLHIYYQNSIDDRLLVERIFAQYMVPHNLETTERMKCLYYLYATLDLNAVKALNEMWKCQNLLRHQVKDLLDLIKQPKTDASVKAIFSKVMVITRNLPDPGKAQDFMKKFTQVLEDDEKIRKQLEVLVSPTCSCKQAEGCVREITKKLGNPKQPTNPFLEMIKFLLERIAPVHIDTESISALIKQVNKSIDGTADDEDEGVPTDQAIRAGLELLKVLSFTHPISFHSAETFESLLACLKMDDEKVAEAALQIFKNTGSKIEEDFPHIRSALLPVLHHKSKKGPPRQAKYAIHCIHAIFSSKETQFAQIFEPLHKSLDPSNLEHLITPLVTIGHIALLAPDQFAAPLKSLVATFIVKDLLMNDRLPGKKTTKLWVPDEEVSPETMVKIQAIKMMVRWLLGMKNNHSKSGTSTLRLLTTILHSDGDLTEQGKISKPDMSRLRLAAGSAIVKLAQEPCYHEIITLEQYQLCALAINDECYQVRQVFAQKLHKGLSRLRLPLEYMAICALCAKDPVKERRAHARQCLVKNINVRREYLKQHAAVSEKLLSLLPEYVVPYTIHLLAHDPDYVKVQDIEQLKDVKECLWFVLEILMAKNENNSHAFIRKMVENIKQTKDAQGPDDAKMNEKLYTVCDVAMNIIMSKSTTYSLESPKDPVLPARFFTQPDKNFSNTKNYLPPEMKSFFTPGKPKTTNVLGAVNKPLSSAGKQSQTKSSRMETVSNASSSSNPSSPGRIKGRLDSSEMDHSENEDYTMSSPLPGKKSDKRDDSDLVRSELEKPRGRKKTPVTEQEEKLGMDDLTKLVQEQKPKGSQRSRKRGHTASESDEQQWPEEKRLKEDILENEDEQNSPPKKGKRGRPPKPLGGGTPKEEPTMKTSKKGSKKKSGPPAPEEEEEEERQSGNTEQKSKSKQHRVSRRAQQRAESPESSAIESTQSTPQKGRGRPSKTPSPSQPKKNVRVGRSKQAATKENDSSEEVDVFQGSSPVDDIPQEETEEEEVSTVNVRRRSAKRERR
inactive: [1] 0.03 | crizotinib -0.229 | [2] 0.222 | [3] 0.041 | duvelisib 0.004 | gandotinib -0.149 | [4] 0.208 | doramapimod -0.074 | ispinesib -0.225
active: tozasertib -0.604

POLR2A (UniProt P24928)
inactive: [1] 0.027 | crizotinib 0.231 | [2] 0.049 | [3] 0.21 | duvelisib 0.06 | tozasertib -0.026 | [4] 0.023 | doramapimod -0.009 | ispinesib 0.006
active: gandotinib 0.321

PBX2 (UniProt P40425)
UniProt P40425, sequence (P40425 whole entry, looked up): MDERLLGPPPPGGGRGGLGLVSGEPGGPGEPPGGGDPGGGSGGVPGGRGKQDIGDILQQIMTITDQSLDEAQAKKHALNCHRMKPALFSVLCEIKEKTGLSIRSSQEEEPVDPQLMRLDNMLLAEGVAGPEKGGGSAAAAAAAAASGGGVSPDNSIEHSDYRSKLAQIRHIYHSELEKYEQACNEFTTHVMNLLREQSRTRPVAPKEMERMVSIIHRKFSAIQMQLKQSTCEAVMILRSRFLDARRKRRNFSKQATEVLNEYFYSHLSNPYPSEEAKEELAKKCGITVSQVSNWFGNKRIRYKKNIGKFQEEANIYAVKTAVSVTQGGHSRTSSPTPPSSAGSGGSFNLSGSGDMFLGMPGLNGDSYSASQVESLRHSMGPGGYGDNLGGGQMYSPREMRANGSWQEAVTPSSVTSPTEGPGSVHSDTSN
inactive: [1] -0.001 | crizotinib -0.14 | [2] 0.026 | [3] -0.051 | duvelisib 0.018 | tozasertib 0.062 | [4] 0.095 | doramapimod 0.119 | ispinesib -0.102
active: gandotinib -0.632

PLA2G15 (UniProt Q8NCC3)
UniProt Q8NCC3, sequence (Q8NCC3 whole entry, looked up): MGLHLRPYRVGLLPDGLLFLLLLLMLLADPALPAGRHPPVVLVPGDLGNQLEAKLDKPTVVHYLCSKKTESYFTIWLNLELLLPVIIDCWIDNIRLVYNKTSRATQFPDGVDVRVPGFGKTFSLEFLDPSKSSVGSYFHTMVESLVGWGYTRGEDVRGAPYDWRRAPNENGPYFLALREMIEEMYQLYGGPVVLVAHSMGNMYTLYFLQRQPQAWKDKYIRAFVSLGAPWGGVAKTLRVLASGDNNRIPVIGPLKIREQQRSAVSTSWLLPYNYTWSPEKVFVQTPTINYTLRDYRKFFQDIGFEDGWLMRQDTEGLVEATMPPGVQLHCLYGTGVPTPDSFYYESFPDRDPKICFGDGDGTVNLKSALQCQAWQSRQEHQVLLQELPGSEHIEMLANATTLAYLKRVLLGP
inactive: [1] 0 | crizotinib -0.163 | [2] -0.008 | [3] 0.015 | duvelisib -0.038 | gandotinib -0.036 | tozasertib -0.075 | [4] -0.016 | doramapimod 0.015 | ispinesib -0.055

PPT1 (UniProt P50897)
active: crizotinib -0.57 | ispinesib -0.394
inactive: [1] 0.022 | [2] -0.008 | [3] -0.029 | duvelisib 0.023 | gandotinib -0.018 | tozasertib -0.012 | [4] 0.023 | doramapimod -0.004

PEX13 (UniProt Q92968)
UniProt Q92968, sequence (Q92968 whole entry, looked up): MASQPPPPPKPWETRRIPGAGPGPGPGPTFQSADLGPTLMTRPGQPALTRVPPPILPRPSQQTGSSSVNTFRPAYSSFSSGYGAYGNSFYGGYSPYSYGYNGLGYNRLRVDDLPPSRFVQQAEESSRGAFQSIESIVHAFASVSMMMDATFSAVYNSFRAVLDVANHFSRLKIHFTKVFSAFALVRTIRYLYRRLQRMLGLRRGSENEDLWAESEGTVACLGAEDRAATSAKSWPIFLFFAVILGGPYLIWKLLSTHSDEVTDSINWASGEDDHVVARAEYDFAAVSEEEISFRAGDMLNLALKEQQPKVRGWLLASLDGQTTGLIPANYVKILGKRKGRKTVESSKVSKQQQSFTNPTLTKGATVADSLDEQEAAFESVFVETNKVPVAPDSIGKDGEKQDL
inactive: [1] -0.005 | crizotinib -0.146 | [2] 0.034 | [3] -0.047 | duvelisib 0.078 | gandotinib -0.143 | tozasertib -0.163 | [4] -0.016 | doramapimod 0.056 | ispinesib -0.026
